Results reported in PubChem BioAssay (NCI).
This is part of a sample that, as a whole, favours compounds with a hit. Of some 83,000 tested, about 20% had one in any assay.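 In brief: 96-well plates, 48 h treatment, single concentration, percent growth endpoint.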 The source made the active and inactive calls. The calls were made as follows: active = growth percent below 10; inactive = the rest.

Key:
Assay in all cases: NCI-60 one-dose screen, 48 h (100 = growth as untreated, 0 = no growth, -100 = all killed)
Details in all cases: 10 µM unless noted
NCI-H23 lung = test system: NCI-H23 lung
NCI-H226 lung = test system: NCI-H226 lung
NCI-H322M lung = test system: NCI-H322M lung
NCI-H460 lung = test system: NCI-H460 lung
HOP-92 NSCLC = test system: HOP-92 NSCLC
NCI-H522 lung = test system: NCI-H522 lung
A549/ATCC NSCLC = test system: A549/ATCC NSCLC
786-0 renal = test system: 786-0 renal
COLO 205 colon = test system: COLO 205 colon
HOP-62 NSCLC = test system: HOP-62 NSCLC

Measured: growth

C#CC#CC#CC#CC#CC#CC#CC#CC[C@H]1OC[C@H](COC(=O)O[C@@H](C(=O)O[C@H]2C[C@@]3(O)[C@@H](OC(=O)c4ccccc4)[C@@H]4[C@]5(OC(C)=O)CO[C@@H]5C[C@H](O)[C@@]4(C)C(=O)[C@H](OC(C)=O)C(=C2C)C3(C)C)[C@@H](NC(=O)c2ccccc2)c2ccccc2)O1
inactive: NCI-H23 lung 45.8% | NCI-H226 lung 54.5% | NCI-H322M lung 53.6% | NCI-H460 lung 18.8% | HOP-92 NSCLC 57.7% | NCI-H522 lung 63.5% | A549/ATCC NSCLC 49.6% | 786-0 renal 83.5% | COLO 205 colon 19.3%

COc1ccc(C2CC(c3ccc(Nc4nc(Nc5ccc(F)cc5)nc(Nc5ccc(F)cc5)n4)cc3)=NN2C(C)=O)cc1 (stereo not given)
active: HOP-92 NSCLC -13.6%
inactive: NCI-H23 lung 75.7% | NCI-H226 lung 106% | NCI-H322M lung 87.5% | NCI-H460 lung 101% | NCI-H522 lung 83.1% | A549/ATCC NSCLC 82.5% | 786-0 renal 82% | COLO 205 colon 111%

CCN1C(=O)N(CC)C2C1NN=c1s/c(=C\c3cc4ccccc4[nH]3)c(=O)n12 (stereo not given)
inactive: NCI-H23 lung 34.8% | NCI-H226 lung 38.6% | NCI-H322M lung 50.6% | 786-0 renal 28.9%
active: NCI-H460 lung 0.818% | HOP-92 NSCLC -5.71% | NCI-H522 lung -12.2% | A549/ATCC NSCLC 0.183% | COLO 205 colon -32.5%

COc1ccc2cc(-c3cnc4nonc4n3)ccc2c1
active: NCI-H522 lung 7.22%
inactive: NCI-H23 lung 30.6% | NCI-H226 lung 52.6% | NCI-H322M lung 54.5% | NCI-H460 lung 74.4% | HOP-92 NSCLC 80.8% | A549/ATCC NSCLC 36% | 786-0 renal 41.4% | COLO 205 colon 16.8%

COc1ccc(-c2cc(-c3cc(OC)c(OC)c(OC)c3)c(C#N)c(=O)n2CCCCCC(=O)NO)cc1
inactive: NCI-H23 lung 97.3% | NCI-H226 lung 92.2% | NCI-H322M lung 95.7% | NCI-H460 lung 96.6% | HOP-92 NSCLC 88.5% | NCI-H522 lung 89.5% | A549/ATCC NSCLC 87.2% | 786-0 renal 101% | COLO 205 colon 120%

c1ccc2cc(Cn3c[n+](Cc4ccc5ccccc5c4)c4ccccc43)ccc2c1
active: NCI-H23 lung -0.737% | NCI-H460 lung -34.2% | HOP-92 NSCLC -27.7% | NCI-H522 lung -28.8% | 786-0 renal -68.2% | COLO 205 colon -80.7%
inactive: NCI-H226 lung 19.6% | NCI-H322M lung 34.6% | A549/ATCC NSCLC 30.9%

N#C/C(=C\c1ccc(-c2ccc(Cl)cc2)o1)c1ccc(Cl)cc1
inactive: NCI-H23 lung 63.2% | NCI-H226 lung 30% | NCI-H322M lung 69.2% | NCI-H460 lung 10.3% | NCI-H522 lung 81% | A549/ATCC NSCLC 35.4% | COLO 205 colon 77.1%
active: HOP-92 NSCLC 5.34% | 786-0 renal -0.442%

COC(=O)/C=C1/SC(=Nc2cccc(Cl)c2)N(CCc2c[nH]c3ccc(O)cc23)C1=O
inactive: NCI-H23 lung 51.1% | NCI-H226 lung 81.3% | NCI-H322M lung 98.6% | NCI-H460 lung 37% | HOP-92 NSCLC 40.7% | A549/ATCC NSCLC 78.9% | 786-0 renal 19.1% | COLO 205 colon 90.3%

Cn1cc(-c2csc(-c3cn(C(=O)OC(C)(C)C)c4ccccc34)n2)c2ccnc(Cl)c21
inactive: NCI-H23 lung 57.1% | NCI-H226 lung 46.4% | NCI-H322M lung 85.3% | NCI-H460 lung 22.4% | HOP-92 NSCLC 58.5% | NCI-H522 lung 50% | A549/ATCC NSCLC 26.8% | 786-0 renal 67.2% | COLO 205 colon 39.8%

CN1CCN(CCOc2ccc(-c3cnc4c(-c5ccc(C(F)(F)F)cc5)cnn4c3)cc2)CC1
active: NCI-H460 lung -50.3% | A549/ATCC NSCLC -41.1% | 786-0 renal -57.3% | COLO 205 colon -55.7%
inactive: NCI-H23 lung 48.5% | NCI-H226 lung 87.8% | NCI-H322M lung 64.3% | HOP-92 NSCLC 40.4% | NCI-H522 lung 44.4%

COc1ccc(Cn2cc(C(=O)N=Nc3c(O)[nH]c4c(Cl)cccc34)nn2)cc1
inactive: NCI-H23 lung 99.3% | NCI-H226 lung 102% | NCI-H322M lung 101% | HOP-62 NSCLC 110% | HOP-92 NSCLC 105% | A549/ATCC NSCLC 102% | 786-0 renal 106% | COLO 205 colon 114%

CCN(CC)CCCC(C)Nc1ccc2cc(OC)ccc2n1 (stereo not given)
inactive: NCI-H23 lung 107% | NCI-H226 lung 107% | NCI-H322M lung 94.7% | NCI-H460 lung 108% | HOP-92 NSCLC 91.5% | NCI-H522 lung 99.1% | A549/ATCC NSCLC 85.4% | 786-0 renal 98.9% | COLO 205 colon 107%

COCC[C@H]1CCC/C=C/[C@@H]2C[C@H](O)C[C@H]2[C@H](O)/C=C/C(=O)O1
inactive: NCI-H322M lung 29.7% | A549/ATCC NSCLC 13.6%
active: NCI-H23 lung 6.07% | NCI-H226 lung -40.4% | HOP-92 NSCLC -8.55% | NCI-H522 lung -28.6% | 786-0 renal -45.9% | COLO 205 colon -64.4%

Cc1cc(N2CCN(C)CC2)nc(NCc2cc(Nc3ccnc4cc(Cl)ccc34)ccc2F)n1
inactive: NCI-H23 lung 25.4% | NCI-H226 lung 40.1%
active: NCI-H322M lung 8.43% | NCI-H460 lung -54.3% | HOP-92 NSCLC 5.13% | NCI-H522 lung -8.53% | A549/ATCC NSCLC -17% | 786-0 renal -26.9% | COLO 205 colon -61.6%

CCCCCCCCn1ccc2cc(NC(=O)Cn3cc(CN4CCCCCC4)nn3)ccc21
active: 786-0 renal -71.9% | COLO 205 colon -70.1%
inactive: NCI-H23 lung 52.3% | NCI-H226 lung 38.6% | NCI-H322M lung 26.7% | HOP-92 NSCLC 24% | NCI-H522 lung 52.4% | A549/ATCC NSCLC 50.6%

CCc1ccc(CCC(=O)Nc2ncc(Cc3ccc(Cl)cc3)s2)o1
active: NCI-H460 lung 6.53% | NCI-H522 lung -3.33%
inactive: NCI-H23 lung 54.9% | NCI-H226 lung 61.8% | NCI-H322M lung 52% | HOP-92 NSCLC 69.8% | A549/ATCC NSCLC 29.6% | 786-0 renal 41.2% | COLO 205 colon 12.3%

COc1ccc(/C(C)=C(\c2ccc(OCCN3CCCCCC3)cc2)c2ccc(OC(=O)c3ccccc3)cc2)cc1
inactive: NCI-H23 lung 52.2% | NCI-H226 lung 75.3% | NCI-H322M lung 80.5% | HOP-62 NSCLC 75.7% | HOP-92 NSCLC 54.4% | A549/ATCC NSCLC 41.1% | 786-0 renal 27.5% | COLO 205 colon 12.4%

C#CC#CC#CC#CC#CC#CC#CC#CCC1OCC(COC(=O)O[C@@H](C(=O)O[C@H]2C[C@@]3(O)[C@@H](OC(=O)c4ccccc4)[C@@H]4[C@]5(OC(C)=O)CO[C@@H]5C[C@H](O)[C@@]4(C)C(=O)[C@H](OC(C)=O)C(=C2C)C3(C)C)[C@@H](NC(=O)c2ccccc2)c2ccccc2)O1 (stereo not given in full)
inactive: NCI-H23 lung 35.2% | NCI-H226 lung 37.6% | NCI-H322M lung 29.1% | HOP-92 NSCLC 58.2% | NCI-H522 lung 24.3% | A549/ATCC NSCLC 18.7% | 786-0 renal 32.1% | COLO 205 colon 12.6%

O=C(CCCCNC(=O)c1cc(=O)c(O)co1)Nc1ccccc1
active: NCI-H522 lung -5.93%
inactive: NCI-H23 lung 86.2% | NCI-H226 lung 102% | NCI-H322M lung 102% | NCI-H460 lung 99.5% | HOP-92 NSCLC 59.1% | A549/ATCC NSCLC 104% | 786-0 renal 101% | COLO 205 colon 67.7%

Oc1c(Cl)cc(Cl)c2ccc(Cn3cc(-c4cccc(C(F)(F)F)c4)nn3)nc12
active: NCI-H522 lung -3.26%
inactive: NCI-H23 lung 90% | NCI-H226 lung 90.1% | NCI-H322M lung 102% | NCI-H460 lung 101% | HOP-92 NSCLC 55.8% | A549/ATCC NSCLC 97.9% | 786-0 renal 95.6% | COLO 205 colon 92.9%

COc1cc(-c2nc3ccc(C)cc3[nH]2)ccc1OCC(=O)N=Nc1c(O)[nH]c2ccc(Cl)cc12
active: NCI-H460 lung -56.1% | HOP-92 NSCLC 2.42% | 786-0 renal -82.5% | COLO 205 colon -15.9%
inactive: NCI-H23 lung 23.2% | NCI-H226 lung 86.8% | NCI-H322M lung 36.9% | NCI-H522 lung 20.6% | A549/ATCC NSCLC 29.7%

S=c1ssnc1-c1cccs1
inactive: NCI-H23 lung 85% | NCI-H226 lung 96.1% | NCI-H322M lung 94.5% | NCI-H460 lung 107% | HOP-92 NSCLC 80.5% | NCI-H522 lung 96.3% | A549/ATCC NSCLC 117% | 786-0 renal 65.1% | COLO 205 colon 115%

N=C(N)c1ccc(-c2ccc(-c3ccc(Cl)cc3)o2)o1
active: NCI-H522 lung -2.55% | A549/ATCC NSCLC -64.6% | 786-0 renal 1.68% | COLO 205 colon -78.6%
inactive: NCI-H23 lung 29% | NCI-H226 lung 82.7% | NCI-H322M lung 26.2% | HOP-92 NSCLC 39.5%

C(/C=C/c1ccccc1)=Nc1ccc(CCc2ccc(N=C/C=C/c3ccccc3)cc2)cc1
inactive: NCI-H23 lung 85.2% | NCI-H226 lung 95.9% | NCI-H322M lung 97.6% | NCI-H460 lung 54.8% | HOP-92 NSCLC 107% | NCI-H522 lung 76.6% | A549/ATCC NSCLC 104% | 786-0 renal 106% | COLO 205 colon 101%

CO[C@H](C(=O)[C@@H](O)[C@@H](C)O)[C@@H]1Cc2cc3cc(O[C@H]4C[C@@H](O[C@H]5C[C@@H](O)[C@H](O)C(C)O5)[C@H](O)C(C)O4)c(C)c(O)c3c(O)c2C(=O)[C@H]1O[C@H]1C[C@@H](O[C@H]2C[C@@H](O[C@H]3C[C@@H](OC)[C@H](O)C(C)O3)[C@@H](O)C(C)O2)C(O)(O)C(C)O1 (stereo not given in full)
active: NCI-H23 lung 7.35% | NCI-H226 lung -20.8% | NCI-H322M lung 9.68% | NCI-H460 lung 9.9% | HOP-92 NSCLC 9.37% | NCI-H522 lung -20.2% | A549/ATCC NSCLC 3.64% | COLO 205 colon -80%
inactive: 786-0 renal 11.2%

COc1ccc2nc(SCC(=O)Nc3ccccc3C)[nH]c2c1
inactive: NCI-H23 lung 101% | NCI-H226 lung 92.2% | NCI-H322M lung 90% | NCI-H460 lung 104% | HOP-92 NSCLC 83.2% | NCI-H522 lung 87.9% | A549/ATCC NSCLC 84% | 786-0 renal 99.9% | COLO 205 colon 113%

CC12CCC(/C(=C/NNc3ccc([N+](=O)[O-])cc3[N+](=O)[O-])C1=O)C2(C)C (stereo not given)
inactive: NCI-H23 lung 78.1% | NCI-H226 lung 87.1% | NCI-H322M lung 83.6% | NCI-H460 lung 45.1% | HOP-92 NSCLC 79.7% | NCI-H522 lung 36.2% | A549/ATCC NSCLC 77.9% | 786-0 renal 96.4% | COLO 205 colon 91.4%

COc1ccc(-c2oc(=O)ccc2-c2cc(OC)c(OC)c(OC)c2)cc1O
inactive: NCI-H23 lung 49% | NCI-H226 lung 64.1% | NCI-H322M lung 41.6% | HOP-92 NSCLC 103% | A549/ATCC NSCLC 26% | 786-0 renal 20.5% | COLO 205 colon 45.2%
active: NCI-H460 lung 4.04% | NCI-H522 lung -0.118%
